Rows were chosen to be rich in hits. Some 1.3% of all compounds tested hit in one or more screens of this group.
NR2F2 inh = inhibitors of human COUP-TFII (NR2F2); P24468; HEK293T NGFI-A luciferase reporter, luminescence; inhibition, % at 8.6 µM; 0.7% of 370,000 active;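 active means inhibition above a per-plate cutoff, mean inhibition of test wells between control levels plus 3 SD, cut at about 38% in these data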;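 further: cells cotransfected with COUP-TFII expression vector driving the NGFI-A reporter; 0% = median of COUP-TF2 test wells and 100% = reporter-only cells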
Gli-Sufu block = Gli-Sufu pathway antagonism; Sufu-KO-LIGHT fibroblasts, Gli luciferase reporter luminescence; inhibition, % at 5 µM; 0.74% of 340,000 active;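 active means inhibition above about 55%, limit read from the data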;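 further: 0% = DMSO-treated cells and 100% = wells with medium but no cells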
SRC3 inh = human NCOA3 inhibition; Q9Y6Q9; HEK293 GAL4-SRC3 luciferase reporter, luminescence; inhibition, % at 3.6 µM; 0.17% of 360,000 active; AID 588352;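 active means inhibition above a per-campaign cutoff, the mean of all compounds plus 3 SD, cut at about 60% in these data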;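 further: 0% = DMSO-treated cells and 100% = gossypol-treated cells at 36 µM; higher means less SRC3-driven luciferase light from the GAL4 reporter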
Target sequence (Q9Y6Q9 whole entry, looked up, the tested form may be a part): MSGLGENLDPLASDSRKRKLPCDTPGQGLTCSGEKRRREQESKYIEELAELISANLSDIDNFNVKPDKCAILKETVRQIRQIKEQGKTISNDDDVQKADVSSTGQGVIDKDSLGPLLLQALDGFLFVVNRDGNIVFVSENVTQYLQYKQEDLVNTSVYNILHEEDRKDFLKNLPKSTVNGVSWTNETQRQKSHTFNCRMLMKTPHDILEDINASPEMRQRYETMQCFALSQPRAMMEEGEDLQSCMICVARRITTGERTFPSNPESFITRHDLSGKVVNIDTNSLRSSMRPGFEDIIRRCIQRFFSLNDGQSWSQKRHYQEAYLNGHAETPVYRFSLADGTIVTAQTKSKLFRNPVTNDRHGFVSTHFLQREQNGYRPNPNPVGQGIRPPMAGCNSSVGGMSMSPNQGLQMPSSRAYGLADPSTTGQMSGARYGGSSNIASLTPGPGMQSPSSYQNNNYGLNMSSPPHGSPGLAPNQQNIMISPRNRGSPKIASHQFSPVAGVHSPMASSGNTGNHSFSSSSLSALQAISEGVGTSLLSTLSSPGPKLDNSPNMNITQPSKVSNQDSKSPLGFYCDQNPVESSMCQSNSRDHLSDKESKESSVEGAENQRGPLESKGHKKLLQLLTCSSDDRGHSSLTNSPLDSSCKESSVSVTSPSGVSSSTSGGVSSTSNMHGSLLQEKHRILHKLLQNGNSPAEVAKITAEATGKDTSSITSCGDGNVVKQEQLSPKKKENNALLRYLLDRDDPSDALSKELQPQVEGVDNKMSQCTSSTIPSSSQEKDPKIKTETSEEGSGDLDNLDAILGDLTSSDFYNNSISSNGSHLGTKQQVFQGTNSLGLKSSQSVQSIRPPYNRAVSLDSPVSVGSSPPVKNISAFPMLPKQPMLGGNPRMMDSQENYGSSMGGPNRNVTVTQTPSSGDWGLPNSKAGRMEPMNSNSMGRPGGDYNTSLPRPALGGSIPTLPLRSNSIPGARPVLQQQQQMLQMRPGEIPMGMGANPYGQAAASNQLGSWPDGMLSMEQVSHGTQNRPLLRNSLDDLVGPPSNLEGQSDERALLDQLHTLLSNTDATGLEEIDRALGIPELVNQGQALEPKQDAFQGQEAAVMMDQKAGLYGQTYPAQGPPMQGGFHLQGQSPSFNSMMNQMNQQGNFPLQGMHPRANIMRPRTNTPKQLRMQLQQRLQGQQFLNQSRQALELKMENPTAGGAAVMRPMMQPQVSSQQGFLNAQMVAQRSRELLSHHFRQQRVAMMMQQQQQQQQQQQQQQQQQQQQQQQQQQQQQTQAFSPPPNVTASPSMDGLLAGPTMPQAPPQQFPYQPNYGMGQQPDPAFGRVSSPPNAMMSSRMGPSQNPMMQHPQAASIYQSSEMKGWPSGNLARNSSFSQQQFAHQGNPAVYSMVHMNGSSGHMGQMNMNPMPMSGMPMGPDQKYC
LRH-1 inv ag = inverse agonists of human LRH-1 (NR5A2) | O00482 | HEK293T StAR-luciferase reporter, LRH-1 transfected, 24 h | inhibition, % at 3.6 µM | 0.13% of 360,000 active | AID 602396;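 active means inhibition above the mean inhibition of all tested compounds plus 3 SD, cut at about 73% in these data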;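 further: 0% = DMSO wells and 100% = reporter-only cells lacking LRH-1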
NCOA1 inh = inhibitors of human steroid receptor coactivator 1 (SRC1); Q15788; HEK293 GAL4-SRC1 luciferase reporter, luminescence; inhibition, % at 3.6 µM; 0.12% of 360,000 active; AID 588354;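 active means inhibition above the campaign mean plus 3 SD, with each screening campaign given its own cutoff, cut at about 60% in these data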;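 further: 0% = DMSO treated cells and 100% = gossypol at 36 µM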
SRC2 inh = human SRC2 (NCOA2) inhibition; inhibition, % at 9 µM; 0.17% of 370,000 active; AID 651957; HEK293 GAL4-SRC2 luciferase reporter, luminescence; Q15596;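 active means inhibition above the mean inhibition of all tested compounds plus 3 SD, set per campaign, cut at about 52% in these data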;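 further: 0% = DMSO treated cells and 100% = cells given Gossypol at 36 µM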
Gli-Sufu confirm = confirmation of Gli-SUFU pathway antagonists; Sufu-KO-LIGHT cells, Gli luciferase reporter, luminescence; 40% of 2,500 active; inhibition, % at 5 µM; AID 602428; shares compounds with Gli-Sufu block;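 active means mean inhibition at 5 µM reaching about 45%, limit read from the data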;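 further: plate controls were DMSO-treated cells for no effect and wells lacking cells for full effect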
SufuKO cytotox = cytotoxicity counter-screen for Gli-SUFU antagonists; shares compounds with Gli-Sufu block; Sufu-KO-LIGHT cells cytotoxicity, ATP luminescence; cytotoxicity, % at 5 µM; 32% of 2,500 active; AID 651994;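 active means mean cytotoxicity at 5 µM above about 25%, limit read from the data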;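 further: cells exposed to compound overnight for roughly 16 to 18 hours; plate controls were DMSO wells with cells for no effect and medium without cells for full effect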
Wnt3a counter = inhibits Wnt3a reporter, counter-screen for Gli-SUFU antagonists. shares compounds with Gli-Sufu block. Wnt-LIGHT cells, Wnt3a-driven luciferase reporter, luminescence. inhibition, % at 6.25 µM. 20% of 2,500 active;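 active means mean inhibition above about 25%, limit read from the data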
* hit, by the source's call; nt = not tested or not shown.

SMILES	NR2F2 inh	Gli-Sufu block	SRC3 inh	LRH-1 inv ag	NCOA1 inh	SRC2 inh	Gli-Sufu confirm	SufuKO cytotox	Wnt3a counter
O=C(CSCCc1ccccn1)Nc1ccc(Br)cn1	-2	-4	-28	-9	-24	-10	nt	nt	nt
Cc1c(C(=O)O)sc2nc(C)n(C)c(=O)c12	14	96*	5	2	15	2	27	21	17
COC(=O)[C@H]1C[C@@]2(CC=C(C)C)c3ccccc3N(C(=O)OC(C)(C)C)[C@H]2N1C(=O)OC(C)(C)C	3	nt	nt	nt	nt	nt	nt	nt	nt
O=S1(=O)c2ccc(N3CCSCC3)cc2Oc2ccccc2CN1Cc1cn(Cc2cccc(F)c2)nn1	13	nt	nt	nt	nt	-34	nt	nt	nt
C/C(CC(=O)NCc1ccccc1)=N\NC(=O)c1cnccn1	-23	50	-20	-58	-35	-60	19	2	10
CN(C)S(=O)(=O)c1ccc2nnn(O)c2c1	4	59*	-21	-19	-38	-44	15	2	19
CN1CC(=O)N2[C@@H](C[C@]3(c4c[nH]c5ccccc45)c4ccccc4N(S(=O)(=O)c4ccccc4)[C@H]23)C1=O	-8	nt	nt	nt	nt	nt	nt	nt	nt
O=C(CSc1nnc(-c2ccccc2)n1-c1ccc(Cl)cc1)c1ccc(F)cc1	-3	nt	nt	nt	nt	-15	nt	nt	nt
COc1cccc(-c2nnc(SCC(=O)OC(C)C)n2-c2ccc(Cl)cc2)c1	8	nt	nt	nt	nt	5	nt	nt	nt
O=C(CSc1nnc(-c2ccccn2)n1-c1ccc(Cl)cc1)Nc1ccc(S(=O)(=O)Nc2nccs2)cc1	-9	nt	nt	nt	nt	12	nt	nt	nt
CN(C)/C=C1/NC(=S)NC1=O	-16	63*	17	-1	7	4	10	3	14
COc1ccc(CN2C(=O)N3Cc4ccc(C)cc4C3CS2(=O)=O)cc1 (stereo not drawn)	-8	nt	nt	nt	nt	23	nt	nt	nt
O=C(Nc1cc(C(F)(F)F)cc(C(F)(F)F)c1)Nc1cnn(-c2ccc([N+](=O)[O-])cc2)c1C(F)(F)F	-12	55*	9	4	-14	-9	74*	13	24
O=C(c1ccccc1SCc1ccccc1)N1CCOCC1	-5	61*	-9	-17	2	-3	17	-2	9
Cc1csc(N2CCCC2c2nc3cc(C(F)(F)F)ccc3n2CCOCCO)n1 (stereo not drawn)	10	85*	2	17	-20	-2	18	-1	-72
CN1/C(=C/C(=S)NC(=O)C2(C)CC2(Cl)Cl)C(C)(C)c2ccccc21 (stereo not drawn)	2	60*	17	11	-15	-27	24	26*	1
CCOC(=O)c1ccc2c(c1)n(CC)c(/C=C/N(C)c1ccccc1)[n+]2CC	3	83*	31	0	26	-1	86*	31*	33*
CC(=O)C1(C(=O)NC2CCCC2)CC(c2ccccc2C(F)(F)F)=NO1 (stereo not drawn)	-10	nt	nt	nt	nt	9	nt	nt	nt
CC[n+]1c(/C=C/Nc2ccccc2)sc2ccccc21	19	68*	6	-12	9	20	81*	37*	30*
COc1ccc(NC(=O)CSc2nnc(-c3n[nH]c4c3CCC4)n2N)cc1	-3	nt	nt	nt	nt	12	nt	nt	nt
CCc1c(C)nc2cc(-c3ccc(OC)c(OC)c3)nn2c1N1CCC(C)CC1	-8	2	-10	-5	5	-32	nt	nt	nt
CCOc1ccccc1-c1nc(CN2CCCC2c2nccs2)c(C)o1 (stereo not drawn)	-3	50	19	-2	10	9	26	4	-2
COc1ccccc1C(=O)Nc1ccc2oc(-c3ccc(F)cc3)nc2c1	2	95*	-14	2	-18	-23	-12	16	-71
COc1cccc(-c2ccc(CC[C@H]3O[C@H]4CC[C@@H](CO)O[C@H]4C[C@H]3NS(C)(=O)=O)cc2)c1	-23	nt	nt	nt	nt	-13	nt	nt	nt
Nc1cc(Nc2ccccc2)ccn1	19	-6	-26	-17	-7	14	nt	nt	nt
SMILES	NR2F2 inh	Gli-Sufu block	SRC3 inh	LRH-1 inv ag	NCOA1 inh	SRC2 inh	Gli-Sufu confirm	SufuKO cytotox	Wnt3a counter
COc1cc(OC)c2c(-c3cccc(-c4ccc(OC)c(F)c4)c3)cc(=O)oc2c1	-77	60*	8	21	-32	-3	59*	60*	-7
CCOC(CNC(=O)c1cc2c(=O)n(CC)c3ccccc3c2s1)OCC	-13	11	10	16	-9	-24	nt	nt	nt
Cc1nc2ccccc2cc1OCc1ccccc1	24	26	-13	12	-12	3	nt	nt	nt
COc1ccc(C(C(=O)NC2CCCC2)N(C(=O)c2ccoc2C)c2ccc(C)cc2)cc1 (stereo not drawn)	3	-15	14	4	12	5	nt	nt	nt
Cc1ccc(-n2c(SCc3cccc4ccccc34)nnc2-c2ccccn2)cc1	14	nt	nt	nt	nt	11	nt	nt	nt
O=c1[nH]c(=O)n(Cc2ccco2)c2c1C(C(F)(F)F)(C(F)(F)F)N=C(c1ccc(F)cc1)N2	-9	51	0	-10	0	-22	65*	16	62*
NS(=O)(=O)c1ccc(CCNCc2cc(Br)ccc2OCc2ccccc2)cc1	4	55*	7	20	9	-7	31	4	-10
CCN(CC)CCn1c(NCc2ccc(OC)cc2)nc2ccccc21	-6	56*	4	-36	-19	-6	26	6	-18
CC1(C)CC2CC(C)(CN2S(=O)(=O)c2ccc(C(=O)Nc3cc(S(=O)(=O)N4CCOCC4)ccc3Cl)cc2)C1 (stereo not drawn)	36	3	21	4	22	21	nt	nt	nt
COc1ccc(Cn2c(/C=C/c3ccccc3)nc3ccccc32)cc1	-56	-130	-86	-104	-110	-55	nt	nt	nt
CCOC(=O)c1csc(-n2nc(C)cc2C(F)(F)F)n1	0	24	21	4	-10	4	nt	nt	nt
Cc1[nH]c(C)c(S(=O)(=O)Nc2ccccc2Cl)c1C(=O)N1CCCC1	-6	58*	6	9	8	-10	20	-1	5
CN(C)CCn1c2ccccc2c2nc3ccc([N+](=O)[O-])cc3cc21	-33	52	0	19	6	-33	40	10	-162
CCOC(=O)C(C(=O)OCC)C(C)(C)/C(C)=N\Nc1ccc([N+](=O)[O-])cc1[N+](=O)[O-]	8	55	8	2	-17	-3	34	29*	69*
CC(=O)NNc1ncnc2c1cnn2-c1ccccc1	-7	57*	11	-21	1	-15	20	31*	-10
COc1ccc(CNC(=O)c2c(N)[nH]c(C(=O)c3ccccc3)c2-c2ccc3ccccc3c2)cc1OC	7	nt	nt	nt	nt	-21	nt	nt	nt

High-throughput results deposited in PubChem by several laboratories.
